# Laboratory results taken from PubChem BioAssay (NCATS).
# Results filed as inconclusive are left out. Values without a mark were called inactive. Activity calls are given as the source filed them. The call rests on the fitted dose curve.
# Test: Primary qHTS for Huh7 cytotoxicity: counterscreen for inhibitors of MERS-S pseudotyped particle cell entry (AID 1479147)
# Conditions: cell viability read-out; series mostly up to 57.1 µM; activity change, negative = cytotoxicity: at the top concentration
# On the % scale 0 is the no-effect control and ±100 the full control effect.
SMILES,outcome,"activity change, negative = cytotoxicity"
CCO[C@@H]1O[C@H](C(COCc2ccccc2)OCc2ccccc2)[C@H](OCc2ccccc2)[C@H]1O (stereo partly drawn),inactive,
CCOC(=O)NNc1nncc2ccccc12,inactive,
CN(C)[C@@H]1C(=O)C(C(=O)NCN2CCCC2)=C(O)[C@@]2(O)C(=O)C3=C(O)c4c(O)cccc4[C@@](C)(O)C3C[C@@H]12 (stereo partly drawn),inactive,
CCNC(=O)NCCCOc1cccc(CN2CCCCC2)c1,inactive,
CCN(CC)C(=O)C1CN2CCc3cc(OC)c(OC)cc3C2CC1OC(C)=O (stereo not drawn),inactive,
CC1(C)[C@@H]2CC[C@@]1(C)C(=O)C2,,-14.9%
CC(=O)N[C@H]1[C@H]([C@H](O)[C@H](O)CO)OC(C(=O)O)=C[C@@H]1N=C(N)N,inactive,
N[C@H]1CN(c2c(F)cc3c(=O)c(C(=O)O)cn(C4C[C@@H]4F)c3c2Cl)CC12CC2 (stereo partly drawn),inactive,
C[C@@H]1CCN(C(=O)[C@H](CCCN=C(N)N)NS(=O)(=O)c2cccc3c2NC[C@H](C)C3)[C@@H](C(=O)O)C1,inactive,
Cc1cccc(N(C)C(=S)Oc2ccc3c(c2)C2CCC3C2)c1 (stereo not drawn),inactive,
OC[C@H]1O[C@@H](O[C@@H]2[C@@H](CO)O[C@](O)(CO)[C@H]2O)[C@H](O)[C@@H](O)[C@H]1O,inactive,
Nc1ccc(N=Nc2ccccc2)c(N)n1,inactive,
CC1(C)OC[C@@H](COC(=O)CCc2ccc(OC[C@@H](O)CNCCNC(=O)N3CCOCC3)cc2)O1,,-1.6%
C[C@@H]1C[C@H]2[C@@H]3CCC4=CC(=O)C=C[C@]4(C)[C@@]3(Cl)[C@@H](O)C[C@]2(C)[C@@]1(OC(=O)c1ccco1)C(=O)CCl,inactive,
C/C(=N/NC(=O)c1ccncc1)C(=O)O,,-9.54%
CCCCCOc1ccc(C2SC(=O)NC2=O)cc1OCC (stereo not drawn),inactive,
CC1(C)[C@H](C(=O)O)N2C(=O)C[C@H]2S1(=O)=O,inactive,
N[C@H](C(=O)O)[C@@H](O)c1ccc(O)c(O)c1,,2.52%
O=C(O)c1ccc(OCCCOc2ccc(C(=O)O)cc2)cc1,inactive,

SMILES,outcome,"activity change, negative = cytotoxicity"
C=CCOc1ccccc1OCC(O)CNC(C)C (stereo not drawn),,-11%
CCC1Nc2cc(Cl)c(S(N)(=O)=O)cc2S(=O)(=O)N1 (stereo not drawn),inactive,
CCCc1ncc(C[n+]2ccccc2C)c(N)n1,,3.26%
COc1ccc2c(c1OC)C(=O)O[C@@H]2[C@H]1c2c(cc3c(c2OC)OCO3)CCN1C,,-3.02%
C/C(=C(\CCOP(=O)(O)O)SC(=O)c1ccccc1)N(C=O)Cc1cnc(C)nc1N,inactive [at 5.34 µM],
CN(Cc1ccc(C(C)(C)C)cc1)Cc1cccc2ccccc12,inactive,
Cc1cc(C(C)(C)C)c(O)c(C)c1CC1=NCCN1,,0.264%
O=C1c2ccccc2C(=O)C1c1ccccc1,inactive,
C[C@]12C=CC(=O)C=C1CC[C@H]1[C@@H]3C[C@@H](O)[C@](O)(C(=O)CO)[C@@]3(C)C[C@H](O)[C@@]12F,inactive,
O=C(CCCCCCCCC#CI)Oc1ccccc1,inactive,
O=c1ccc2ccccc2o1,inactive,
Cc1ccc(C(=O)Oc2ccc(C(O)CNC(C)(C)C)cc2OC(=O)c2ccc(C)cc2)cc1 (stereo not drawn),,0.165%
CCCCC1(COC(=O)CCC(=O)O)C(=O)N(c2ccccc2)N(c2ccccc2)C1=O,inactive,
C#C[C@]1(O)CC[C@H]2[C@@H]3CCc4cc(OC)ccc4[C@H]3CC[C@@]21C,inactive,
CN1[C@@H]2CC[C@H]1CC(NC(=O)n1c(=O)[nH]c3ccccc31)C2 (stereo partly drawn),inactive,
O=C(O)C(=O)Nc1cccc(-c2nn[nH]n2)c1,,-3.11%
c1ccc2[nH]c(-c3cscn3)nc2c1,,2.26%
CCOc1c(N2CCOCC2)cnn(C)c1=O,inactive,
COc1cc(NS(=O)(=O)c2ccc(N)cc2)nc(OC)n1,inactive,
